Data taken from PubChem BioAssay (NCATS).
Where “and” joins values, the source holds several entries; their conditions need not be identical. Equal entries are not always repeated. Inconclusive results are not listed. Where a call stands in place of a potency, no number is given. More than one record can exist for a structure, and the calls need not agree. Calls of active or inactive are those of the source. Unless noted, the call rests on the fitted dose curve; in most records, active means well fitted curve in the direction sought with a large enough effect; inconclusive means small, poorly fitted or top-dose-only effect, or another doubt; inactive means no such curve, though single readings can be large; an effect the other way counts as inactive or inconclusive.

What was measured:
[1] = Primary qHTS for small molecule stabilizers of the endoplasmic reticulum resident proteome: Secreted ER Calcium Modulated Protein (SERCaMP) assay (AID 1508630)
Summary of the method: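 The SH-SY5Y reporter protocol was run at 3 concentrations up to 38.3 uM (primary) or 11 concentrations (follow-up): 16 h compound, 100 nM thapsigargin for 4 h, then extracellular luciferase luminescence.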

[2] = A High-Content qHTS Against Drug Library for the Identification of Small Molecules that Inhibit DYT1 Early Onset Primary Dystonia-Associated Cell Pathology (AID 1645839; calls by dose curve; further: potency means the concentration at half of the fitted maximal effect)
Summary of the method: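 High-content imaging quantified EGFP-TorsinA mislocalization in HEK293-derived cells inducibly expressing DYT1 mutant torsinA, after 48 h exposure to compound given together with tetracycline induction. Cell count served as a toxicity channel alongside %pathology.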

[3] = molecular target: Cytochrome P450 2D6 (Homo sapiens) (UniProt P10635); experiment: Cytochrome P450 family 2 subfamily D member 6 (CYP2D6) small molecule antagonists: luciferase biochemical (cell-free) qHTS assay (AID 1645840; active means well fitted curve in the direction sought with a large enough effect in the repeat runs; an effect the other way counts as inactive or inconclusive; further: nearly all actives have a fitted effect of over 55% in size; further: potency means the concentration at half of the fitted maximal effect)
Cytochrome P450 2D6 (Homo sapiens), sequence (P10635 whole entry, looked up): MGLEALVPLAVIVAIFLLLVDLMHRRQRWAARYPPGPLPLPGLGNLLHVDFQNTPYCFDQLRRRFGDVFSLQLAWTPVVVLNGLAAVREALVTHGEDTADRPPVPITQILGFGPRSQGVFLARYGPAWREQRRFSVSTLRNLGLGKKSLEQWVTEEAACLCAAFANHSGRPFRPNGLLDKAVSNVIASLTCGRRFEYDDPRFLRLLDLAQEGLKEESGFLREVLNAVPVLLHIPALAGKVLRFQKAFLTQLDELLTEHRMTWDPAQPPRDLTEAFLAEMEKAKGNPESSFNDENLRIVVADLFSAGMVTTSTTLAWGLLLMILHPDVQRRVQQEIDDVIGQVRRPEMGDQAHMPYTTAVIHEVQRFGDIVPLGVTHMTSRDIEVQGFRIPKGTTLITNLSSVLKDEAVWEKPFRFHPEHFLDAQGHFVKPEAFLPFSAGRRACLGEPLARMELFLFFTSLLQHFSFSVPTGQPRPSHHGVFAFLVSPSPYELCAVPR
Summary of the method: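 P450-Glo CYP2D6 system: proluciferin substrate converted by enzyme to luciferin, read by luminescence proportional to activity. Enzyme-substrate mix with compound 10 min at room temperature, then NADPH regeneration 1 h before detection reagent.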

[4] = molecular target: Cytochrome P450 2C9 (Homo sapiens) (UniProt P11712); experiment: Cytochrome P450 family 2 subfamily C member 9 (CYP2C9) small molecule antagonists: luciferase biochemical (cell-free) qHTS assay (AID 1645842; active means well fitted curve in the direction sought with a large enough effect in the repeat runs; an effect the other way counts as inactive or inconclusive; further: nearly all actives have a fitted effect of over 55% in size; further: potency means the concentration at half of the fitted maximal effect)
Cytochrome P450 2C9 (Homo sapiens), sequence (P11712 whole entry, looked up): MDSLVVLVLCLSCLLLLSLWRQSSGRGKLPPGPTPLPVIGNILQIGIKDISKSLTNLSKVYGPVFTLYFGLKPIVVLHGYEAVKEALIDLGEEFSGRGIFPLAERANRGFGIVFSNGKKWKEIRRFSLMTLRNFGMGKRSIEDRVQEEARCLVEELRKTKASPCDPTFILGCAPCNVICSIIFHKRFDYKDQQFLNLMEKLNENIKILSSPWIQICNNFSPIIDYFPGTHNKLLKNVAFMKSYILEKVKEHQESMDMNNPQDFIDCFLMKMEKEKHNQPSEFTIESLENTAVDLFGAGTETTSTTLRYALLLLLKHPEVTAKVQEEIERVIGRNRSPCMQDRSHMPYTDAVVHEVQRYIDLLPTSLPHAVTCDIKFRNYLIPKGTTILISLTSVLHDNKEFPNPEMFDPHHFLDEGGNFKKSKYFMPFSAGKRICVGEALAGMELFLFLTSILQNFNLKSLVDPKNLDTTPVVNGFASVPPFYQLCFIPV
Summary of the method: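 P450-Glo CYP2C9 system: proluciferin substrate with enzyme in mix containing 0.4% BSA, 10 min at room temperature, then NADPH regeneration solution added and incubated 1 h at 37C. Detection reagent stopped reaction; luminescence read after 20 min as RLU.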

[5] = Primary qHTS for inhibitors of nuclear receptor binding SET domain protein 2 (NSD2) in an isogenic RCH-ACV NSD2 p.E1099K mutant (9B) (AID 1645876); further: nearly all actives have a fitted effect of over 70% in size; further: potency means the concentration at half of the fitted maximal effect
[6] = Primary qHTS for inhibitors of nuclear receptor binding SET domain protein 2 (NSD2) in an RCH-ACV wild type WT cells (2C) (AID 1645877); further: nearly all actives have a fitted effect of over 70% in size; further: potency means the concentration at half of the fitted maximal effect
[7] = Cell Viability qHTS for small molecule stabilizers of the endoplasmic reticulum resident proteome (AID 1508629); settings: cell viability counter-screen, 100 nM thapsigargin for final 4 h;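 further: human SH-SY5Y neuroblastoma cells carrying the GLuc-SERCaMP reporter; compound exposure about 46 h in total before the viability read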

| SMILES | Potency [1] | Potency [2] | Potency [3] | Potency [4] | Potency [5] | Potency [6] | max response [7] |
| --- | --- | --- | --- | --- | --- | --- | --- |
| CC(=O)CC(c1ccc([N+](=O)[O-])cc1)c1c(O)c2ccccc2oc1=O (stereo not given) | inactive | inactive | inactive | 2.19 µM (active) | inactive | inactive | – |
| CCN(CC)C(=O)N1CCN(C)CC1 | inactive | inactive | inactive | inactive | inactive | – | – |
| C[C@@H]1C[C@H]2[C@@H]3CCC4=CC(=O)C=C[C@]4(C)[C@@]3(F)[C@@H](O)C[C@]2(C)[C@H]1C(=O)CO | inactive | inactive | inactive | 11 µM (active) | – | – | – |
| Oc1ccc(Cl)c2cccnc12 | inactive | inactive | inactive | inactive | – | – | – |
| NC(=O)C(=O)N/N=C/c1ccc([N+](=O)[O-])o1 | inactive | inactive | 6.17 µM (active) | inactive | – | – | – |
| CC(=O)Oc1ccc(C(c2ccc(OC(C)=O)cc2)c2ccccn2)cc1 | inactive | inactive | 15.5 µM (active) | 17.4 µM (active) | inactive | – | – |
| CN1CCN(CCCN2c3ccccc3Sc3ccc(S(=O)(=O)N(C)C)cc32)CC1 | – | – | 11 µM (active) | – | – | 21.1 µM (active) | -9.17% (inactive) |
| Cc1onc(-c2c(Cl)cccc2Cl)c1C(=O)N[C@@H]1C(=O)N2[C@@H]1SC(C)(C)[C@@H]2C(=O)O | inactive | inactive | inactive | 20.4 µM (active) | inactive | inactive | – |
| Cc1cc2c(cc1CC(=O)c1sccc1S(=O)(=O)Nc1onc(C)c1Cl)OCO2 | inactive | inactive | 4.36 µM (active) and inactive | 3.09 µM (active) | inactive | inactive | – |
| C[C@]12C=CC(=O)C=C1CC[C@@H]1[C@@H]2[C@@H](O)C[C@@]2(C)[C@H]1CC[C@]2(O)C(=O)CO | inactive | inactive | inactive | inactive | – | 42.2 nM (active) and 209 nM (active) | – |
| CCCCC(=O)O[C@]1(C(=O)CO)CC[C@H]2[C@@H]3CCC4=CC(=O)CC[C@]4(C)[C@H]3[C@@H](O)C[C@@]21C | inactive | inactive | inactive | – | – | 0.106 µM (active) | – |
| CCCCCCC[N+](CC)(CC)CCCCc1ccc(Cl)cc1 | inactive | inactive | 0.0977 µM (active) | inactive | 1.88 µM (active) | 1.88 µM (active) | – |
| C[C@@H]1C[C@H]2[C@@H]3C[C@H](F)C4=CC(=O)C(Cl)=C[C@]4(C)[C@@]3(F)[C@@H](O)C[C@]2(C)[C@@]1(O)C(=O)CO | inactive | inactive | – | inactive | – | – | – |
| CC(C)NC[C@@H](O)COc1cccc2ccccc12 | inactive | inactive | – | inactive | – | – | – |
| CCCCCC=CCC=CCCCCCCCC(=O)OCC | inactive | inactive | – | 9.77 µM (active) | 23.7 µM (active) | 18.8 µM (active) | – |
| CCCCc1nc(Cl)c(CO)n1Cc1ccc(-c2ccccc2-c2nn[nH]n2)cc1 | inactive | inactive | inactive | 2.68 µM (active) | inactive | inactive | – |
| Cc1c(C(C)C)c(=O)n(-c2ccccc2)n1C | inactive | inactive | inactive | inactive | inactive | inactive | – |
| C[C@]12C=CC(=O)C=C1[C@@H](F)C[C@@H]1[C@@H]2[C@@H](O)C[C@@]2(C)[C@H]1CC[C@]2(O)C(=O)CO | inactive | inactive | inactive | inactive | – | 0.0422 µM (active) | – |
| C=C1C[C@H]2[C@@H]3C=C(C)C4=CC(=O)CC[C@]4(C)[C@H]3CC[C@]2(C)[C@@]1(OC(C)=O)C(C)=O | inactive | inactive | inactive | – | 23.7 µM (active) | 4.22 µM (active) | – |
| C/C=C/c1ccc(OC)cc1 | inactive | inactive | inactive | – | inactive | inactive | – |
| CCN1CCC[C@H]1CNC(=O)c1c(OC)ccc(Br)c1OC | inactive | inactive | – | inactive | inactive | inactive | – |
| OC[C@H]1O[C@@H](n2cnc3c(=S)nc[nH]c32)[C@H](O)[C@@H]1O | inactive | inactive | inactive | 11 µM (active) | 0.473 µM (active) | 0.422 µM (active) | – |
| CC(=O)OCC(=O)[C@@]1(O)[C@H](C)C[C@H]2[C@@H]3CCC4=CC(=O)C=C[C@]4(C)[C@@]3(F)[C@@H](O)C[C@@]21C | inactive | inactive | inactive | – | – | 3.3 nM (active) and 12.9 nM (active) | – |
| CCOC(=O)/C=C(C)/C=C/C=C(C)/C=C/c1c(C)cc(OC)c(C)c1C | inactive | inactive | – | 7.76 µM (active) | – | – | – |
| CCCCOc1ccc(C(=O)CCN2CCCCC2)cc1 | inactive | 10 µM (active) | 4.9 µM (active) | – | 15 µM (active) | 13.3 µM (active) | – |
| CC[N+](CC)(CCNC(=O)C(=O)NCC[N+](CC)(CC)Cc1ccccc1Cl)Cc1ccccc1Cl | inactive | inactive | 15.5 µM (active) | inactive | inactive | inactive | – |
| CCCC(=O)O[C@]1(C(=O)CO)CC[C@H]2[C@@H]3CCC4=CC(=O)CC[C@]4(C)[C@H]3[C@@H](O)C[C@@]21C | inactive | inactive | inactive | inactive | – | 0.0299 µM (active) | – |
| CC1=C(C(=O)O)N2C(=O)[C@@H](NC(=O)[C@H](N)c3ccc(O)cc3)[C@H]2SC1 | inactive | inactive | inactive | – | inactive | inactive | – |
